Test results published in a collection of fitness landscapes (doi:10.1126/science.1257360).
Over roughly 140,000 sequences, “enrichment ratio after two sorts for PhoP signalling” has its median near 0; the highest 2% begin near 11. The entries come from a sample that favours the highest values as a whole.

B1: PhoQ; a variant is named by its letters at X, in order, P23837 (parent)
chain: MKKLLRLFFPLSLRVRFLLATAAVVLVLSLAYGMVALIGYSVSFDKTTFRLLRGESNLFYTLAKWENNKLHVELPENIDKQSPTMTLIYDENGQLLWAQRDVPWLMKMIQPDWLKSNGFHEIEADVNDTSLLLSGDHSIQQQLQEVREDDDDAEMTHSVAVNVYPATSRMPKLTIVVVDTIPVELKSSYMVWSWFIYVLSANLLLVIPLLWVAAWWSLRPIEALAKEVRELEEHNRELLNPATTRELTSLVRNLNRLLKSERERYDKYRTTLTDLTHSLKTPLXXLQXXLRSLRSEKMSVSDAEPVMLEQISRISQQIGYYLHRASMRGGTLLSRELHPVAPLLDNLTSALNKVYQRKGVNISLDISPEISFVGEQNDFVEVMGNVLDNACKYCLEFVEISARQTDEHLYIVVEDDGPGIPLSKREVIFDRGQRVDTLRPGQGVGLAVAREITEQYEGKIVAGESMLGGARMEVIFGRQHSAPKDE

Variants of: B1
Assay: enrichment ratio after two sorts for PhoP signalling (ratio (wild type AVST 3.29)); higher = more functional
Conditions: with PhoP (E. coli)

Variant	enrichment ratio
KIAC	≤ 0.25
GADV	≤ 0.25
GNVT	≤ 0.25
LQFF	≤ 0.25
YIPQ	≤ 0.25
LFCN	≤ 0.25
RNVA	≤ 0.25
IHQN	≤ 0.25
VDDC	≤ 0.25
DQCK	≤ 0.25
LVLE	≤ 0.25
VCCN	≤ 0.25
SQCN	10.1
SCCN	17.1
LVPD	≤ 0.25
TRFL	≤ 0.25
DSSW	≤ 0.25
EETG	3.69
MITR	≤ 0.25
SGAY	15.2
SGYI	2.6
SGWY	≤ 0.25
SGGY	22.8
SGNY	≤ 0.25

Variant	enrichment ratio
SGDY	≤ 0.25
MFNP	≤ 0.25
RNKF	≤ 0.25
GSTI	12.2
KSCF	≤ 0.25
GSCF	11.5
GSHF	≤ 0.25
GSLY	7.32
GSWI	≤ 0.25
MERP	≤ 0.25
VWLN	≤ 0.25
DNMN	≤ 0.25
KALK	≤ 0.25
AAMK	35.5
NALK	≤ 0.25
AALK	12
AALT	11.9
YTLK	≤ 0.25
AALA	7.36
ATLA	9.51
AAAT	≤ 0.25
ATLK	17
AIMK	≤ 0.25
NAMK	≤ 0.25

Variant	enrichment ratio
HSVK	≤ 0.25
TFLL	3.21
PAYK	≤ 0.25
PNPY	≤ 0.25
GVVL	1.14
FWES	≤ 0.25
MFHN	≤ 0.25
VGKH	≤ 0.25
NSAT	≤ 0.25
KSAT	≤ 0.25
KSNT	≤ 0.25
KSNS	≤ 0.25
TSNT	11.9
TSAT	11.6
TSNS	12.8
TSNY	8.01
TSNW	≤ 0.25
GLRK	≤ 0.25
FLKG	0.285
GCSH	≤ 0.25
AATM	0.767
RWIC	≤ 0.25
FLKL	≤ 0.25
GILN	10.6

Variant	enrichment ratio
GNCS	7.94
GNCG	≤ 0.25
GICI	7.05
GICN	13.8
GICG	15.9
GICA	11.2
GNCA	9.24
GNCN	≤ 0.25
GIVG	10.4
GICP	≤ 0.25
GICS	11.2
CLFS	≤ 0.25
WHNW	≤ 0.25
WMSA	≤ 0.25
HCSR	≤ 0.25
TYDS	≤ 0.25
MLEL	≤ 0.25
MVWN	13.3
MVPY	≤ 0.25
MVAN	15.8
MVPA	≤ 0.25
GVAN	≤ 0.25
MVHV	≤ 0.25
MVYI	≤ 0.25

Variant	enrichment ratio
MVYK	17.6
MVIV	≤ 0.25
MVNL	≤ 0.25
MVYD	≤ 0.25
MVAV	11.4
GDLC	1.96
LWEG	≤ 0.25
RTKT	≤ 0.25
QLML	≤ 0.25
KICA	≤ 0.25
LLMY	≤ 0.25
FMIW	≤ 0.25
YMVF	≤ 0.25
NLLC	≤ 0.25
MVTG	≤ 0.25
MVMG	1.65
MVAG	12.7
LDKC	≤ 0.25
PPTY	≤ 0.25
NESH	≤ 0.25
TESH	32.2
TEGP	≤ 0.25
TEES	≤ 0.25
HPGH	≤ 0.25

Variant	enrichment ratio
HPYH	≤ 0.25
QEIH	≤ 0.25
TEGH	18.1
TEYH	20.6
TEIH	11.4
TETH	10.3
VEIH	≤ 0.25
DYRT	≤ 0.25
NIFH	≤ 0.25
YEYG	≤ 0.25
MMTM	10.9
KSAM	≤ 0.25
TSGM	19.2
KSGM	≤ 0.25
TSWM	16.2
TSAM	13.8
MMGM	1.99
MMWM	≤ 0.25
NVTM	≤ 0.25
NSAM	≤ 0.25
TSTM	25.6
KSWM	≤ 0.25
HFPI	≤ 0.25
TFKM	≤ 0.25

Variant	enrichment ratio
INVC	≤ 0.25
KVGI	≤ 0.25
GLDQ	≤ 0.25
DESQ	≤ 0.25
RFAC	≤ 0.25
STGF	11.4
SRGF	0.392
KYMF	≤ 0.25
KYGF	≤ 0.25
SQGF	0.381
SEMF	20.6
STMF	11.1
SEGF	12.8
STHF	≤ 0.25
MQAN	2.41
VFHF	≤ 0.25
QYTY	≤ 0.25
GGWG	≤ 0.25
IALA	≤ 0.25
AVFF	≤ 0.25
YVCH	0.383
GERH	≤ 0.25
DKRH	≤ 0.25
SRLM	8.53

Variant	enrichment ratio
SILM	0.906
GTLM	14.5
LTLM	2.03
GALM	12.1
SLLM	6.84
SELM	15.6
SNLM	12
SFLM	4.5
HILM	≤ 0.25
GMLM	1.25
GYLM	≤ 0.25
SPGC	≤ 0.25
GWTC	≤ 0.25
WFGV	≤ 0.25
IFGQ	≤ 0.25
VSCI	7.51
VLVC	≤ 0.25
SCAA	5.68
PIFW	1.39
LQRE	≤ 0.25
NQHW	≤ 0.25
IILM	0.265
KQLM	≤ 0.25
SALM	12.7

Variant	enrichment ratio
QCLM	≤ 0.25
ATLM	21.4
VCLM	4.34
ITLM	8.61
YTLM	9.3
TTLM	16.5
GCLM	16.5
YLIN	≤ 0.25
MTRF	≤ 0.25
FHGK	≤ 0.25
PTLY	≤ 0.25
EFRH	≤ 0.25
APYT	≤ 0.25
YSRL	≤ 0.25
LVSS	≤ 0.25
DSTR	≤ 0.25
IRCW	≤ 0.25
TYHN	≤ 0.25
GEDL	≤ 0.25
TNLM	2.74
GIYR	≤ 0.25
VNLM	22.6
GILM	15.7
MCLM	6.74

Variant	enrichment ratio
GIPM	≤ 0.25
VYLM	≤ 0.25
GNLM	17.5
GFLM	2.69
VFLM	≤ 0.25
LNLM	≤ 0.25
MNLM	15.1
AYGP	≤ 0.25
WTPP	≤ 0.25
ECHD	≤ 0.25
DMYC	≤ 0.25
TAWF	5.36
GYWP	≤ 0.25
GPLY	≤ 0.25
MPLM	≤ 0.25
MNCK	≤ 0.25
MNIM	12.3
GKLA	≤ 0.25
GKVM	≤ 0.25
MMLM	≤ 0.25
MTLM	13.8
SPLM	≤ 0.25
MNPM	≤ 0.25
GKLM	12.5

Variant	enrichment ratio
STLM	11.2
WSKW	≤ 0.25
HRWY	≤ 0.25
RRQK	≤ 0.25
PAKQ	≤ 0.25
VEYL	≤ 0.25
MFKL	≤ 0.25
KGPS	≤ 0.25
KVQA	≤ 0.25
SMDV	≤ 0.25
KFTV	≤ 0.25
SYTV	0.308
SDTV	13.5
NAMF	≤ 0.25
SVTV	11.3
SMTV	11.4
SAMF	14.8
KAMF	≤ 0.25
SVDV	≤ 0.25
SRTV	≤ 0.25
KITV	≤ 0.25
YFHI	≤ 0.25
TFLR	0.372
GGFA	≤ 0.25

Variant	enrichment ratio
GQMI	≤ 0.25
LTAP	≤ 0.25
RPSV	≤ 0.25
WEGK	≤ 0.25
QYAI	≤ 0.25
TKTV	20
SQGD	≤ 0.25
SQMD	17.4
KYTV	≤ 0.25
SITV	11.8
STMD	9.32
KSTV	≤ 0.25
SPTV	≤ 0.25
AKTV	5.31
QETV	≤ 0.25
NETV	8.86
TETV	17.9
RQLF	≤ 0.25
MHPM	≤ 0.25
IVSV	≤ 0.25
LDYS	≤ 0.25
PIMI	≤ 0.25
YPRI	≤ 0.25
KIFY	≤ 0.25

Variant	enrichment ratio
TSTV	26.5
KYAV	≤ 0.25
WIAV	≤ 0.25
MMTV	≤ 0.25
SLTV	10.4
SSTV	10.5
STIS	8.13
NVTV	≤ 0.25
YTIV	0.385
SETV	14.9
SIAV	12.2
STIV	11.9
GKTV	≤ 0.25
KFQS	≤ 0.25
SNDT	≤ 0.25
RWGI	≤ 0.25
EKED	≤ 0.25
VMLL	≤ 0.25
